BaF3 tox = counter-screen for JAK2V617F inhibitors: parental Ba/F3 viability inhibitors. CellTiter-Glo ATP luminescence. 220,000 tested, 1.1% active. inhibition, % at 5.6 µM;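 active = inhibition above a per-campaign cutoff, the mean inhibition of all tested compounds plus 3 SD, cut at about 27% in these data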
KLF5 inh = inhibitors of KLF5 expression. DLD-1 KLF5 promoter-luciferase reporter, luminescence. inhibition, % at 5 µM. 290,000 tested, 0.23% active;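 active = inhibition above a per-plate limit of that plate's mean compound inhibition plus 3 SD, cut at about 60% in these data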;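 note: higher means less KLF5 promoter-driven luciferase light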
Ba/F3 V617F tox = lowers viability of Ba/F3 cells expressing EpoR and JAK2V617F; ATP luminescence; inhibition, % at 5.6 µM; 220,000 tested, 1.1% active;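 active = inhibition above the campaign mean plus 3 SD over all tested compounds, cut at about 24% in these data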;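 note: cytokine-independent growth of Ba/F3 cells driven by EpoR plus mutant JAK2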
IEC-6 tox = counter-screen for KLF5 inhibitors: cytotoxicity in IEC-6 cells | IEC-6 cytotoxicity, luminescence viability | inhibition, % at 5 µM | 290,000 tested, 0.78% active | AID 1825; in the data active = inhibition above about 22%
APP transl inh = APP translation inhibition; inhibition, % at 2 µM; SH-SY5Y APP 5'UTR-luciferase reporter, luminescence; 190,000 tested, 0.82% active;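 active = inhibition above a set limit, derived from the sample mean plus 3 SD, cut at about 45% in these data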
A number is an active result; - = inactive; . = no result given. An excerpt weighted towards active compounds, which were near 1.9% of everything screened.

SMILES	BaF3 tox	KLF5 inh	Ba/F3 V617F tox	IEC-6 tox	APP transl inh
Cc1c(N2C(=O)c3cccc4cccc(c34)C2=O)cnn1C	-	-	-	-	.
CC(C)CC1Nc2ccc(C(=O)NCCCN3CCOCC3)cc2NC1=O (stereo unspecified)	.	-	.	-	.
Fc1ccc(/C=N/n2cnn(Cc3ccccc3Cl)c2=S)cc1	-	-	-	-	62.4
Cc1ccc(OCC(=O)NCCCNC(=O)c2cccnc2)cc1	.	-	.	-	.
CN1CCN(S(=O)(=O)c2cccs2)CC1	-	-	-	-	-
Cc1nn(C)c(C(=O)N/N=C/c2ccc(-c3ccccc3)cc2)c1Cl	.	-	.	-	.
CN1/C(=C\C=N\NC(=O)c2ccccc2Br)C(C)(C)c2ccccc21	62	-	54	-	-
CC1CN(CC(O)COCc2ccc3c(c2)OCO3)CC(C)O1 (stereo unspecified)	-	-	-	-	-
O=C(NCCO)C(=O)Nc1cc2c3c(c1)CCN3C(=O)CC2	.	-	.	-	.
CCCN(CCC)CCNC(=O)C1CCN(Cc2nc(-c3ccc(Cl)cc3)oc2C)CC1	-	-	-	57	-
O=C(CCl)Nc1c2c(nn1-c1ccccc1)CSC2	.	-	.	-	.
COc1cc(-c2cc(C(=O)N3CCN(c4ccccn4)CC3)c3ccccc3n2)cc(OC)c1OC	-	-	-	33	-
CCCCn1c(/C=N/Nc2nc3ccccc3[nH]2)nc2ccccc21	-	-	-	-	88
O=C1CCN(CCc2ccccc2)CCN1CCSc1ccccc1	.	-	.	-	.
CCOC(=O)C1=C(C)N=C(SC)N(C)C1c1ccccc1 (stereo unspecified)	-	-	-	-	-
COCCNC(=O)c1cc(-c2ccccn2)nc2ccc(S(=O)(=O)N3CCC(C)CC3)cc12	.	-	.	-	.
COc1ccc(NS(=O)(=O)c2ccc(N3CCOCC3)c(NC(=O)c3ccc(F)cc3)c2)cc1	43	-	38	-	-
CCN1CCN(C(=O)Nc2cccc3ccccc23)CC1	-	-	-	-	57
NC(=O)c1cc(S(=O)(=O)NCc2cccs2)cs1	.	-	.	-	.
COc1ccc(NS(=O)(=O)c2ccc(N3CCOCC3)c(NC(=O)c3cccc(F)c3)c2)cc1	41	-	30	-	-
Cc1cccc(C)c1NC(=O)CSC(=O)c1sc2ccccc2c1Cl	-	-	-	-	.
O=C(CN1CCOCC1)Nc1ncc(Cc2ccccc2Cl)s1	-	-	-	-	-
CCOc1ccc(-c2nnc(Nc3ccc(OC)c(C(=O)N4CCCCC4)c3)c3ccccc23)cc1	-	-	-	-	-
O=C1C2CCCN2C(c2ccccc2)N1c1ccc(F)cc1 (stereo unspecified)	-	-	-	-	-
CC1=NNC(=O)C1CCC(=O)N/N=C/C(Br)=C/c1ccccc1 (stereo unspecified)	-	-	-	-	82
SMILES	BaF3 tox	KLF5 inh	Ba/F3 V617F tox	IEC-6 tox	APP transl inh
CCC1C/C(=C/c2ccco2)C(=O)/C(=C/c2ccco2)C1 (stereo unspecified)	-	-	30	-	-
CCOC(=O)Cn1c(=O)c(-c2cc(Br)ccc2N)nc2ccccc21	88	-	47	-	.
O=[N+]([O-])c1ccc(/C=N/N=C/c2ccc([N+](=O)[O-])o2)o1	-	-	-	-	94
CC1=CC(C)(C)N2C(=O)C3(N=C(N)NC(Nc4ccccc4)=N3)c3cc(C)cc1c32 (stereo unspecified)	42	-	44	-	-
CN1/C(=C\C(=O)c2cncc(Br)c2)C(C)(C)c2ccccc21	70.4	-	61.9	-	-
Cc1ccc(S(=O)(=O)CC2CSc3nc4ccccc4n32)cc1 (stereo unspecified)	72	-	58	-	.
CCOC(=O)N1CCN(c2ncnc3c2[nH]c2ccc(F)cc23)CC1	42	-	-	-	-
FC(F)Sc1ccc(-n2cc(-c3ccccc3)[n+]3c2CCC3)cc1	69.0	-	59.7	-	-
O=C(Cc1ccc(-c2ccccc2)cc1)NCc1ccccc1	81	-	81	78	93
CC1(C)Cc2c(cnn2-c2ccc(F)cc2)C(NC(=O)CCc2ccncc2)C1 (stereo unspecified)	.	-	.	-	.
CCn1c(CNc2ccc(F)cc2)nnc1SCCN1CCCCC1	93	-	-	-	-
CN1/C(=C\C(=O)c2ccco2)C(C)(C)c2ccccc21	64.8	-	72.3	-	-
Clc1ccc(COc2cccc(CNCc3ccncc3)c2)cc1	38	-	-	-	-
COc1ccc(-c2cn(-c3ccc(SC(F)F)cc3)c3[n+]2CCC3)cc1OC	-	-	-	-	-
COc1ccc(F)cc1S(=O)(=O)Nc1ccncc1	.	-	.	-	.
Fc1cccc(NCCc2c[nH]c3ccccc23)n1	.	-	.	-	.
O=C(O)CC1S/C(=N/N=C/C=C/c2ccccc2[N+](=O)[O-])NC1=O (stereo unspecified)	-	-	-	-	-
CC1(C)CC(=O)c2c(O)c(-c3ccccc3)c(=O)n(-c3ccccc3)c2C1	-	-	-	-	-
COc1ccc(NC(=S)N2CCC(c3nc4ccccc4o3)CC2)c(OC)c1	-	-	-	-	-
O=C(CNS(=O)(=O)c1ccc(Br)s1)N1CCC(N2CCCCC2)CC1	-	-	-	-	-
Oc1[nH]c2ccccc2c1N=Nc1nc(Nc2ccccc2)nc(N2CCOCC2)n1	-	-	-	-	.
O=C(NC(Cc1ccccc1)c1ccc2c(c1)OCCCO2)c1ccccc1 (stereo unspecified)	-	-	-	-	-
Cc1cc(C)nc(NC(=O)c2cccc(Br)c2)n1	.	-	.	-	.
Cc1ccc(NC(=O)Cn2nc(C(=O)O)c3ccccc3c2=O)c([N+](=O)[O-])c1	.	-	.	-	.
O=C(CN1C(=O)c2ccccc2S1(=O)=O)c1ccccc1F	.	-	.	-	.
SMILES	BaF3 tox	KLF5 inh	Ba/F3 V617F tox	IEC-6 tox	APP transl inh
CCOc1ccc(/C=N/n2c(SC)nnc2-c2ccccc2)cc1OCC	-	-	-	-	-
COc1cccc(CNC(=O)Cn2ncc3c(=O)oc4ccccc4c32)c1	62	-	61	-	.
Cc1ccnc(NC(=O)c2ccc([N+](=O)[O-])o2)c1	-	-	-	-	-
CC(Oc1ccccc1)C(=O)NNC(=O)c1ccccn1 (stereo unspecified)	-	-	-	-	-
COc1cc(/C=C2\SC(=S)N(CCC(=O)NC3CCCC3)C2=O)cc(OC)c1OC	.	-	.	-	.
Cc1ccc(C(=O)c2cccc(N)c2)cc1C	-	-	-	-	49
C[n+]1ccc(/C=C/c2ccc(Br)cc2)cc1	83.4	-	79.1	-	-
Cc1nn(C)c(C(=O)NCc2ccc(Cl)cc2)c1Cl	34	-	-	-	-
Cc1ccc(NC2=C(Cl)C(=O)c3ccccc3C2=O)cc1	-	-	-	-	96
CCOC(=O)C1=C(Cc2ccc(OC)cc2)C(=O)c2ccccc2C1=O	-	-	-	-	72
CC1(C)CC(=NNC(=O)c2n[nH]c3c2CCC3)CC(C)(C)N1	-	-	-	-	82
CC(C)C(=O)N1CCN(c2ccc(NC(=O)c3ccc([N+](=O)[O-])o3)cc2Cl)CC1	-	-	-	-	96

Screening results: PubChem, several laboratories
